From PubChem BioAssay
FBW7 act: human FBW7 E3 ligase activation, primary screen; AlphaScreen FBW7–phospho-cyclin E peptide binding, activator screen; 650,000 tested, 0.13% active; normalized activity (activation), % at 26.1 µM; in the data active means normalized activity above about 1.9%;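 further: purified mutant Fbw7 with reduced substrate affinity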
GPR151 ag: activates the human receptor GPR151; Q8TDV0; PathHunter beta-arrestin GPR151 cells, luminescence; activation, % at 11.2 µM; 650,000 tested, 1% active; AID 1508602; in the data active means activation above about 4.9%;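 further: 0% = median of compound wells and 100% = cells with positive control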
Target sequence (Q8TDV0 whole entry, looked up): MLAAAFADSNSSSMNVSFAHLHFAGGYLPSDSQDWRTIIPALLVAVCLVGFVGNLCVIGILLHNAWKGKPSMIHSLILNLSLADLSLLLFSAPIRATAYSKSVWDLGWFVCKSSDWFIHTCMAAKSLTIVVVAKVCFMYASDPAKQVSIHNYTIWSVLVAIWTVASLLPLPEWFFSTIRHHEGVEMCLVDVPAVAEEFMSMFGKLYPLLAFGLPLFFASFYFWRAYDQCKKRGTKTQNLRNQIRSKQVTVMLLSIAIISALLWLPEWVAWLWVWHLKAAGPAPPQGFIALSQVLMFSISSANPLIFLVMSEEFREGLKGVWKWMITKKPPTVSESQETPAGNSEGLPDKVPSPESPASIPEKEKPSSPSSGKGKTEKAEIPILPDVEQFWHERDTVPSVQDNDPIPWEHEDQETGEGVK
TEAD-YAP block: TEAD-YAP interaction inhibition | AID 1259422 | inhibition, % at 9.12 µM | HEK-TIYL cells, TEAD-Gal4/YAP UAS-luciferase luminescence | 640,000 tested, 1.4% active; in the data active means inhibition above about 32%;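 further: 0% = median of test compound wells and 100% = reference inhibitor wells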
MITF primary: human MITF inhibition, primary screen; O75030; AlphaScreen MITF homodimerization, bead proximity signal; inhibition, % at 2.6 µM; 650,000 tested, 0.91% active; AID 1259374; in the data active means inhibition above about 50%;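 further: 0% = vehicle wells with protein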
* hit, by the source's call; . = not tested or not shown. The list is not random: actives were taken first. Their share in the collection is about 3.5%.

SMILES | FBW7 act | GPR151 ag | TEAD-YAP block | MITF primary
Cc1ccc(C(=O)Nc2nc(Cl)c(C#N)s2)cc1 | 0 | -12 | 71* | 2
O=C(/C=C/c1ccco1)NC(=S)Nc1ccc(NC(=O)c2ccco2)cc1 | 0 | -2 | 69* | 27
COC(=O)C1=C(C)NC2=C(C(=O)CC(C)(C)C2)C1c1cccc(Cl)c1Cl (configuration not stated) | 2.0* | 1 | 2 | 0
N#Cc1ccccc1OCC(=O)N/N=C/c1ccc(O)c([N+](=O)[O-])c1 | 0 | 1 | -14 | -6
Cn1nc(-c2ccc(F)cc2)nc2c(=O)n(C)c(=O)nc1-2 | 0 | -8 | 89* | 18
CN(Cc1nc(CCc2ccccc2)no1)Cc1nccn1C | 0 | 2 | -12 | 11
Oc1ccc(CCNc2ccnc(Nc3ccc(-n4ccnc4)cc3)n2)cc1 | 0 | 3 | 43* | 9
COc1cc(N2C(=O)NC(=O)/C(=C\c3ccc(N(C)C)cc3)C2=O)cc(OC)c1OC | 2.5* | 0 | 2 | 2
Fc1ccc(-c2nsc3c(N4CCOCC4)ncnc23)cc1 | 0 | 0 | 68* | -1
Cc1cc(NC(=O)C(C)N2CCCC2)no1 (configuration not stated) | 1 | -1 | -4 | -18
CC(=O)Nc1ccc(Nc2nc(NCCCN3CCCC3=O)nc3c2ncn3-c2ccsc2)cc1 | 0 | -1 | 40* | 14
COc1ccc(CCNSc2ccccc2[N+](=O)[O-])cc1OC | 0 | 0 | 1 | -2
COc1ccc(Oc2ncnc3c2cnn3-c2ccccc2)cc1 | 0 | 1 | -11 | 10
FC(F)(F)c1nn2cc(-c3ccccc3)nc2s1 | 0 | 0 | -42 | -6
O=C1CCCN1CCCNc1nc(N2CCN(c3ccccn3)CC2)nc2c1ncn2-c1ccsc1 | 0 | -3 | 58* | -7
CCOC(=O)C1CCCN(Cc2ccc(NC(C)=O)cc2)C1 (configuration not stated) | 0 | 1 | 3 | 21
COCCNCCOc1ccccc1OC | 0 | 0 | 5 | 12
O=C(N/N=C/c1cc(Cl)ccc1O)c1cncc(Br)c1 | 0 | 0 | 7 | 63*
CCNS(=O)(=O)c1ccc(NC(=S)Nc2sc(C)c(C)c2C(=O)OC)cc1 | 0 | 3 | 7 | 8
COc1ccc(C(=O)c2oc3ccc(NC(C)=O)cc3c2C)cc1 | 0 | -1 | -3 | 17
O=C1C(Sc2ncn[nH]2)=C/C(=N/S(=O)(=O)c2ccc(F)cc2)c2ccccc21 | 0 | -1 | 16 | 9
Nc1nonc1N=NN(CC(=O)Nc1c(Cl)cccc1Cl)c1nonc1N | 0 | -1 | -3 | 8
CC(=O)c1cccc(-c2nc(Nc3ccccc3)c3[nH]cnc3n2)c1 | 0 | 4 | 1 | -4
Cc1cc(C)nc(N/N=C/c2ccc(OC(=O)c3ccco3)cc2)n1 | 0 | -2 | -2 | -2
O=C(CN1CCOCC1)Nc1sccc1C(=O)c1ccc(Cl)cc1 | 0 | 0 | -3 | 5
SMILES | FBW7 act | GPR151 ag | TEAD-YAP block | MITF primary
O=C(NC1CC1)c1ccc(-c2nc(NCCc3ccc(O)cc3)c3ncn(-c4ccsc4)c3n2)cc1 | 0 | 1 | 58* | 6
Cc1ccc(F)c(NS(=O)(=O)c2cccc([N+](=O)[O-])c2)c1 | 0 | -1 | 13 | 8
O/C(=C\c1ccc2ccccc2n1)c1ccc(O)cc1O | 0 | -2 | 75* | -2
Cc1cc(S(=O)(=O)NCc2ccsc2)ccc1F | 1 | 3 | -1 | 4
COc1cc2oc(=O)cc(C)c2cc1OC | 0 | 0 | 5 | 6
CCCNC(=O)c1c(-c2ccccc2Cl)noc1C | 0 | 0 | 0 | 18
O=C(NCc1ccncc1)c1ccc(OC2CCN(C3CCSCC3)CC2)cc1 | 0 | 0 | 0 | 5
CC(C)C(=O)N1CCC[C@@H](Cn2nc(-c3cccs3)ccc2=O)C1 | 0 | 1 | 69* | -4
Cc1cc(/C=C2/C(=O)NC(=S)N(Cc3ccco3)C2=O)c(C)n1C | -1 | 0 | 0 | 77*
CCOc1ccc(S(=O)(=O)Nc2cc(OC)c(Cl)cc2OC)cc1 | 0 | 0 | 63* | 5
Cc1oc(-c2ccccc2Cl)nc1CSCC(=O)N1CCCC1 | 0 | 0 | 58* | 8
CC(=O)c1c(C)[nH]c(C(=O)CSc2nnc(NCc3ccccc3)s2)c1C | 0 | 0 | 42* | -3
CNC(=O)c1ccccc1Nc1cc(NC(=O)C(C)(C)c2ccccc2)ncc1C(F)(F)F | 0 | 0 | 4 | 8
Cc1cccc(OCCn2c(=N)n(Cc3ccccc3F)c3ccccc32)c1 | 0 | 1 | -5 | 15
Cc1cc(/C=N/n2cnnc2)c(C)n1-c1ccc(Cl)cc1 | 0 | -1 | -2 | 10
CCOC(=O)C1=C(C)N=c2s/c(=C\c3ccc(-c4ccc(Cl)c(Cl)c4)o3)c(=O)n2C1c1c(OC)ccc2ccccc12 (configuration not stated) | 0 | -1 | 7 | -5
Cc1nc2ccccc2n1CC(O)COc1ccc(C(C)(C)C)cc1 (configuration not stated) | 0 | 1 | 47* | -4
CC(C)CNc1nccn2c(-c3cccc(O)c3)cnc12 | 0 | 0 | -6 | -2
Cc1ccc(CNC(=O)c2cnc3ccccn23)o1 | 2.1* | -1 | -23 | 27
O=C(Nc1cccc2ccccc12)c1cc([N+](=O)[O-])ccc1Cl | 0 | 2 | 60* | 14
O=C(c1cnn2c1NC(c1ccco1)CC2C(F)(F)F)N1CCN(Cc2ccccc2)CC1 (configuration not stated) | 0 | -1 | 45* | 28
OC(CNCC1CCCO1)COc1ccc(OCC(O)NCC2CCCO2)cc1 (configuration not stated) | 2.3* | -1 | 6 | 12
C=CCn1c(SCC(=O)Nc2ccc(F)cc2)nc2sc(CC)cc2c1=O | 0 | 1 | 7 | 11
COc1cccc(-c2cn3nc4c(nc3n2)CCCC4)c1 | 0 | -8 | 66* | -1
CCCCN(CC)S(=O)(=O)c1ccc(C(=O)Nc2ccc3sc(C)nc3c2)cc1 | 0 | 0 | 53* | 21
SMILES | FBW7 act | GPR151 ag | TEAD-YAP block | MITF primary
CCOc1ccc(/C=C2/C(=O)ON=C2C)cc1Br | 0 | 0 | -10 | 55*
O=C(Nc1cnc2ccccc2c1)c1ccc([N+](=O)[O-])cc1Cl | 0 | -4 | 49* | 1
Cc1ccc(C(=O)NCc2nc(-c3cccc(C)c3)no2)cc1 | 0 | -1 | -9 | 4
O=C(/C=C/c1ccc(O)c(O)c1)O[C@H](Cc1ccc(O)c(O)c1)C(=O)O | . | 0 | . | 90*
C=CCNc1cc(N2CCN(C(=O)c3ccc(Cl)cc3)CC2)ccc1[N+](=O)[O-] | 0 | 1 | 4 | 11
COc1cc2ccccc2cc1C(=O)Nc1onc2c1CCC2 | 0 | 0 | -21 | 0
